PMP22 txn prim: modulates PMP22 transcription in S16 Schwann cells; S16 Pmp22-F2sN Schwann cells, FLuc/NLuc coincidence luminescence, 24 h; Potency, µM (highest dose often 57.5 µM), for the others: at the highest dose activity change, negative = inhibition, hits mostly inhibitors; hit rate 2% among 43,000; active means clear falling dose curves in both reporters; inconclusive means both reporters move, but less clearly or upward; inactive means either reporter flat; the % is the NLuc reporter signal
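S16 Schwann cells carrying FLuc/NLuc coincidence reporter in the Pmp22 3' UTR treated with compound 24 h at 37C; FLuc then NLuc luminescence read sequentially by dual-luciferase reagents.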
S16 F2sN tox: cytotoxicity in S16 Pmp22-F2sN Schwann cells; S16 Pmp22-F2sN Schwann cells viability, CellTiter-Glo, 24 h; hit rate 0.48% among 43,000; Potency, µM (series often up to 57.5 µM), inactives show top-dose activity change, negative = cytotoxicity, actives largely listed as cytotoxic; AID 1508642; further: nearly all actives have a fitted effect of over 65% in size
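Viability was measured by CellTiter-Glo luminescence (15 min, room temperature). This followed 24 h at 37 °C of compound exposure (23 nL pin transfer) in S16 Pmp22-F2sN Schwann cells, 500-1,000 per well.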
OvCa metastasis: ovarian cancer metastasis inhibition, 3D TME model; SKOV3ip1-GFP adhesion/invasion on 3D omental model, fluorescence; Potency, µM (titrated, usually from 45.8 µM), for the others: at the top dose activity change, negative = inhibition, most hits filed as inhibitors; AID 1963576; hit rate 0.1% among 46,000;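 further: plate controls were DMSO wells for no effect and tomatine positive control wells for full effect; nearly all actives have a fitted effect of over 65% in size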
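Primary human omental fibroblast/mesothelial 3D culture pre-formed 48 h. SKOV3ip1-GFP cells added with compounds (0.36-46 umol/L), incubated 2 h RT/16 h 37 C, fixed; GFP cells quantified at 488/509 nm.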
mTORC1 inh: inhibitors of mTORC1 signaling in Tsc2-/- p53-/- MEF cells. Potency, µM (series often up to 38.3 µM), without a hit: at the top dose activity change, negative = inhibition, usual class: inhibitors. Tsc2-/- p53-/- MEF, phospho-rpS6 immunofluorescence/PI, 24 h. hit rate 0.78% among 44,000;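 further: plate controls were DMSO for no effect and rapamycin for full effect; nearly all actives have a fitted effect of over 50% in size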
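Plate MEFs (Tsc2-/-, p53-/-, empty vector) in DMEM/10% FBS; after 24 h add compound, incubate 24 h at 37 degree Celsius; fix in PFA/TX-100, block, stain phospho-rpS6 and 10 uM PI; scan at 488 nm; report % positive cells.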
p53null 32C kill: p53 null cell cytotoxicity, permissive temperature | H1299-neo p53 null cells, ATP luminescence, 24 h, 32C | Potency, µM (titrated, usually from 46.1 µM), without a hit: at the top dose activity change, negative = cytotoxicity, usual class: cytotoxic | hit rate 0.62% among 55,000;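 further: 0% = DMSO only and -100% = full killing by 100 µM tamoxifen; nearly all actives have a fitted effect of over 55% in size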
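Cells lacking p53 (H1299-neo) are plated at 600 per well and allowed to settle overnight at 37C. Test compounds (up to 46 uM) are added and held 24 hours at 32C, then ATP is quantified by luminescence.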
p53null 39C tox: selectivity test: cytotoxicity in p53 null cells, nonpermissive temperature. H1299 p53-null (neo) cells, 39C, ATPlite viability, 24 h. Potency, µM (titrated, usually from 46.1 µM), without a hit: top-dose activity, negative = cell killing, hits mostly cytotoxic. hit rate 0.97% among 55,000. AID 904;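 further: 0% = DMSO only and -100% = full killing by 100 µM tamoxifen; nearly all actives have a fitted effect of over 50% in size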
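Temperature-shift cytotoxicity format: compound titrations on p53-null or A138V-expressing H1299 cells held 24 hr at 39C, cell ATP then measured, AC50 from Hill model.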
Starred values were filed as active, the others as inactive; i = inactive; u = inconclusive; x = no result given. Rows were chosen to be rich in hits. Some 3.1% of all compounds tested hit in one or more screens of this group. Unless noted, the call rests on the fitted dose curve; in most records, active means well fitted curve in the direction sought with a large enough effect; inconclusive means small, poorly fitted or top-dose-only effect, or another doubt; inactive means no such curve, though single readings can be large; an effect the other way counts as inactive or inconclusive. Unless noted, on the % scale 0 is the no-effect control and ±100 the full control effect; potency means the concentration at half of the fitted maximal effect.

SMILES	PMP22 txn prim	S16 F2sN tox	OvCa metastasis	mTORC1 inh	p53null 32C kill	p53null 39C tox
CCCOc1cccc(C2c3c(-c4ccccc4O)n[nH]c3C(=O)N2Cc2ccco2)c1 (configuration not stated)	u	-1.9%	u	14.7µM*	44.1%	17.8µM*
C[C@@H]1CCO[C@H]2Cn3cc(C(=O)NCc4ccc(F)cc4F)c(=O)c(O)c3C(=O)N12	x	x	0.5%	x	x	x
Cc1ccc(C)c(N2CCN(CCCNC(=O)C3COc4ccccc4C3)CC2)c1 (configuration not stated)	u	u	-24.4%	11.7µM*	8.9%	7.8%
COc1cccc(C2=CC(c3ccccc3F)n3c(nc4ccccc43)N2)c1 (configuration not stated)	u	u	1.7%	0.1%	11.2µM*	u
Cc1ccc(CSc2nc3cccnc3n2Cc2ccc(C(=O)NC3CCCCC3)cc2)cc1	u	-2.7%	u	-7.5%	12.6µM*	11.2µM*
CCOc1ccccc1NC(=O)c1c(NCc2sccc2C)sc2c1CCC(C)C2 (configuration not stated)	u	7.2%	i	14.7µM*	0.6%	18.1%
CSc1ccc(/C=C/c2nc3ccccc3n2S(=O)(=O)c2ccc(Br)cc2)cc1	u	u	i	-18.0%	3.16µM*	2.51µM*
CC1=Nc2cc(C(=O)NCCc3ccc(Cl)cc3)ccc2Sc2ccc(C)cc21	9.46µM*	u	-4.3%	-16.0%	11.2%	29.3%
CNC(=O)c1c(-c2ccc(F)cc2)oc2cc(N(CCO)S(C)(=O)=O)c(C3CC3)cc12	x	x	-0.6%	x	x	x
c1cnc2cc3c(cc2n1)C1CNCC3C1	x	x	1.7%	x	x	x
CC(C)(C)c1ccc(C(=O)Nc2onc3c2CCCC3)cc1	-24.5%	u	-4.2%	1.2%	15.8µM*	u
Cc1c(C(=O)Nc2ccc(N3C[C@@H](C)O[C@@H](C)C3)nc2)cccc1-c1ccc(OC(F)(F)F)cc1	x	x	27.1%	x	x	x
Cc1cccc(N2CCN(C(=O)c3cnn(-c4cccc(Cl)c4C)c3C3CCNCC3)CC2)c1C	u	u	u	16.5µM*	11.1%	-26.8%
COc1ccc(/C=N/Nc2nncc3ccccc23)cc1	x	x	x	x	4.47µM*	x
Cc1cccc(OCc2ccc(-c3nc(C#N)c(NCCN(C)C)o3)o2)c1	u	u	-16.3%	5.21µM*	1.8%	-17.6%
Cc1cccc(C(=O)Nc2nc3c(s2)CCCC3)c1	-17.8%	-19.1%	-13.6%	-5.0%	12.6µM*	12.6µM*
OCc1ccccc1O[C@@H]1O[C@H](CO)[C@H](O)[C@H](O)[C@H]1O	x	x	-8.6%	x	x	x
O=C(CCCn1ccc2cc(S(=O)(=O)N3CCCC3)ccc21)NCc1ccc(Cl)cc1	u	u	-23.5%	7.36µM*	-6.7%	u
COc1ccccc1NC(=O)CSc1nnc2c(n1)[nH]c1ccccc12	u	u	i	u	-8.0%	-12.4%
C[C@@]12C[C@@]3(O)O[C@@H](O1)[C@]1(COC(=O)c4ccccc4)[C@@H]3C[C@@]12O[C@@H]1O[C@H](CO)[C@@H](O)[C@H](O)[C@@H]1O	x	x	14.6%	x	x	x
Cc1ccc(OCCSc2nc(-c3ccccc3C)nc3cc(=O)[nH]n23)cc1Cl	u	u	-3.3%	-2.2%	-6.5%	25.1µM*
CCOc1ccc(C2CC(=O)c3c([nH]c(C(=O)OC4CCC(C)CC4)c3C)C2)cc1 (configuration not stated)	-6.8%	4.2%	24.7%	-13.1%	-7.9%	10.4%
